Test results published in PubChem BioAssay (Tox21).
Several values for one entry are separate records, joined by “and”; a condition that tells them apart may be missing. Equal entries are not always repeated. Unmarked numbers belong to inactive results. Where a call stands in place of a potency, no number is given. Activity calls are given as the source filed them. Unless noted, the call rests on the fitted dose curve; in most records, active means well fitted curve in the direction sought with a large enough effect in the repeat runs; inconclusive means weak or mixed curves; inactive means no such curve, though single readings can be large; an effect the other way counts as inactive or inconclusive.

Columns and labels:
[1] = qHTS assay to identify small molecule antagonists of the thyroid receptor (TR) signaling pathway (AID 743065); further: nearly all actives have a fitted effect of over 55% in size; further: potency means the concentration at half of the fitted maximal effect
Procedure, shortened: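 Antagonism measured as loss of luciferase signal in GH3 cells stably carrying a TRE-luciferase reporter, co-treated with compound and T3 (1 nM final) for 23.5 h at 37 C. Viability was read in the same well by CellTiter-Fluor.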

[2] = system: thyroid hormone receptor (rat, GH3 cells); test: qHTS assay to identify small molecule agonists of the thyroid receptor (TR) signaling pathway (AID 743066; calls by dose curve)
[3] = target: Estrogen receptor (Homo sapiens) (UniProt P03372); test: qHTS assay to identify small molecule antagonists of the estrogen receptor alpha (ER-alpha) signaling pathway (AID 743069; active means well fitted curve in the direction sought with a large enough effect in the signal ratio in the repeat runs, not every such curve was filed as active; inconclusive means weak or mixed curves, or effect the other way; inactive means no such curve, though single readings can be large or run the other way; the % refers to the signal ratio)
Estrogen receptor (Homo sapiens), sequence (P03372 whole entry, looked up): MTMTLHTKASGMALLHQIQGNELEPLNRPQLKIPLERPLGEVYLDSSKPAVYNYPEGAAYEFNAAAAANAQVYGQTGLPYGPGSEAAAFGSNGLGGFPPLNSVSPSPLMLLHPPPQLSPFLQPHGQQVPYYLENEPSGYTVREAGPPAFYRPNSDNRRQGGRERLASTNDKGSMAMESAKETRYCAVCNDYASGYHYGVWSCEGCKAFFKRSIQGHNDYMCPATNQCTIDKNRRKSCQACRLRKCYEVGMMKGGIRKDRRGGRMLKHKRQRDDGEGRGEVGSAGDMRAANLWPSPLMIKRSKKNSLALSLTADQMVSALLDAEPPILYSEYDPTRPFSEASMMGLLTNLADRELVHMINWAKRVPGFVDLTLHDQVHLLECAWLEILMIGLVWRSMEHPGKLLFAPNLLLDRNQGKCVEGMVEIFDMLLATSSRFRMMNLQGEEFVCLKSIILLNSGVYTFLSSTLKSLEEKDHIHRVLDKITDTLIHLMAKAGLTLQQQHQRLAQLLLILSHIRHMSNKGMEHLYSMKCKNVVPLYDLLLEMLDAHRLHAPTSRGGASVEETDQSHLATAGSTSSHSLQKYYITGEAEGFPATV
Procedure, shortened: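 ER-alpha-UAS-bla GripTite HEK293 line; 2% charcoal-stripped FBS overnight; plated, 4 hr 37C/5% CO2; cpd in DMSO + 17beta-estradiol, 18 hr 37C; LiveBLAzer B/G FRET substrate 2 hr RT; fluorescence intensity.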

[4] = target: Estrogen receptor (Homo sapiens) (UniProt P03372); test: qHTS assay to identify small molecule agonists of the estrogen receptor alpha (ER-alpha) signaling pathway (AID 743075; calls by dose curve;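 further: HEK293 GripTite cells with ER-alpha and UAS-driven beta-lactamase reporter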; further: potency means the concentration at half of the fitted maximal effect)
[5] = target: Estrogen receptor (Homo sapiens) (UniProt P03372); test: qHTS assay to identify small molecule agonists of the estrogen receptor alpha (ER-alpha) signaling pathway using the BG1 cell line (AID 743079); further: nearly all actives have a fitted effect of over 20% in size; further: potency means the concentration at half of the fitted maximal effect
[6] = qHTS assay to identify small molecule antagonists of the estrogen receptor alpha (ER-alpha) signaling pathway using the BG1 cell line (AID 743080; calls by dose curve;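 further: BG1 cells stimulated with 17beta-estradiol alongside compound; nearly all actives have a fitted effect of over 25% in size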; further: potency means the concentration at half of the fitted maximal effect)
Procedure, shortened: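 Endogenous full-length ER-alpha in BG1-Luc-4E2 cells drives a stably integrated 4×ERE luciferase gene; compounds were tested against 17beta-estradiol over 21.5 h, with luminescence and multiplexed viability fluorescence recorded.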

[7] = qHTS assay to identify small molecule antagonists of the estrogen receptor alpha (ER-alpha) signaling pathway using the BG1 cell line - cell viability counter screen (AID 743081);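 further: compound given together with 17beta-estradiol as the ER stimulus; series mostly up to about 70 µM; nearly all actives have a fitted effect of over 45% in size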
Aromatase (Homo sapiens) = Aromatase (Homo sapiens) (UniProt P11511); test: qHTS assay to identify aromatase inhibitors (AID 743083); further: nearly all actives have a fitted effect of over 55% in size; further: potency means the concentration at half of the fitted maximal effect
Aromatase (Homo sapiens), sequence (P11511 whole entry, looked up): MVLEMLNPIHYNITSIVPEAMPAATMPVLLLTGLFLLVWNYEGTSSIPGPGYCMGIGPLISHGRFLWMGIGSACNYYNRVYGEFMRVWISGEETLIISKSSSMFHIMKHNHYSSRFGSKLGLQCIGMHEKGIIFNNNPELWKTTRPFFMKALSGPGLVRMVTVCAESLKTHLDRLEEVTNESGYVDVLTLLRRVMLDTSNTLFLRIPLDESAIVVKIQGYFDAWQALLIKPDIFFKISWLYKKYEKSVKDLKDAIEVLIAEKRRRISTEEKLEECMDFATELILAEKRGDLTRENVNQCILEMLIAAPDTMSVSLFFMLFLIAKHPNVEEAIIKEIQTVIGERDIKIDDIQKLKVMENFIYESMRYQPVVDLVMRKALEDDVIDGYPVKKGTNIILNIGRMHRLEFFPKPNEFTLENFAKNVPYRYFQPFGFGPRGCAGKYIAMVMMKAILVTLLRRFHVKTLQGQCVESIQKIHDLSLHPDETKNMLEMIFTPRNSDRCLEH

[8] = qHTS assay to identify aromatase inhibitors - cell viability counter screen (AID 743084);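 further: cells stimulated with testosterone during compound exposure; nearly all actives have a fitted effect of over 55% in size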
[9] = target: Aryl hydrocarbon receptor (Homo sapiens) (UniProt P35869); test: qHTS assay to identify small molecule that activate the aryl hydrocarbon receptor (AhR) signaling pathway (AID 743085); further: nearly all actives have a fitted effect of over 15% in size; further: potency means the concentration at half of the fitted maximal effect;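 on activation: HG2L7.5c1 human HepG2 liver cells with stably integrated DRE-driven firefly reporter; series mostly up to about 70 µM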
Aryl hydrocarbon receptor (Homo sapiens), sequence (P35869 whole entry, looked up): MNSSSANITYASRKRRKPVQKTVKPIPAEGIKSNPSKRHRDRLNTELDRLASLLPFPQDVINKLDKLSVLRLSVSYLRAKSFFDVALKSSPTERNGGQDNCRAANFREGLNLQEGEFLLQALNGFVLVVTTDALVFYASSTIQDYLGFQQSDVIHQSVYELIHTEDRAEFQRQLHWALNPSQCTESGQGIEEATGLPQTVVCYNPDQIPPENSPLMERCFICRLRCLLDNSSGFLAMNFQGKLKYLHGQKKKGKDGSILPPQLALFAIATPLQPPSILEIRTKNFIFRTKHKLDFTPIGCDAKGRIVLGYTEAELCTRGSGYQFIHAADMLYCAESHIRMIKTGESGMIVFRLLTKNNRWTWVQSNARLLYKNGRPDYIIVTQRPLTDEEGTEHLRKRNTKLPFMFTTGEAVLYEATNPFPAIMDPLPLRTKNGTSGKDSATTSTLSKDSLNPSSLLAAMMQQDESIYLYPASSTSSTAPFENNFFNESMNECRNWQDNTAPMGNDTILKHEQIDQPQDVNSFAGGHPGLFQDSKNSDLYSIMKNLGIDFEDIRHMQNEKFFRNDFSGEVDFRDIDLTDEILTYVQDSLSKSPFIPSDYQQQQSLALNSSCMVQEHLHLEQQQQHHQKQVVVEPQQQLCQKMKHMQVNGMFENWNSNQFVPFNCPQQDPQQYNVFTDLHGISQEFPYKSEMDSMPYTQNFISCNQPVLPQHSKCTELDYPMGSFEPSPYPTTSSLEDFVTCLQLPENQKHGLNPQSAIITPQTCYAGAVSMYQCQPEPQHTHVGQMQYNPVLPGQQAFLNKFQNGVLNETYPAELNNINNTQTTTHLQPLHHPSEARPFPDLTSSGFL
Procedure, shortened: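 Steps: seed HepG2-AhR-luc cells; allow 5 h at 37C; pin-transfer test compound or vehicle; incubate 24 h at 37C; add viability dye (30 min, 37C) and read fluorescence; add luciferase substrate (30 min, RT) and read luminescence.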

[10] = qHTS assay to identify small molecule that activate the aryl hydrocarbon receptor (AhR) signaling pathway - cell viability counter screen (AID 743086);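 further: HepG2 liver cells carrying the AhR DRE luciferase reporter; series mostly up to about 70 µM; nearly all actives have a fitted effect of over 45% in size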
Procedure, shortened: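 Cytotoxicity counter screen: CellTiter-Fluor signal (30 min, 37 C) in 4000 HepG2 cells/well carrying the DRE-luciferase reporter, following 24 h compound exposure at 37 C.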

[11] = target: Peroxisome proliferator-activated receptor gamma (Homo sapiens) (UniProt P37231); test: qHTS assay to identify small molecule agonists of the peroxisome proliferator-activated receptor gamma (PPARg) signaling pathway (AID 743094; active means well fitted activation curve with a large enough effect in the signal ratio in the repeat runs, not every such curve was filed as active; inconclusive means weak or mixed curves, or effect the other way; inactive means no such curve, though single readings can be large or run the other way; the % refers to the signal ratio)
Peroxisome proliferator-activated receptor gamma (Homo sapiens), sequence (P37231 whole entry, looked up): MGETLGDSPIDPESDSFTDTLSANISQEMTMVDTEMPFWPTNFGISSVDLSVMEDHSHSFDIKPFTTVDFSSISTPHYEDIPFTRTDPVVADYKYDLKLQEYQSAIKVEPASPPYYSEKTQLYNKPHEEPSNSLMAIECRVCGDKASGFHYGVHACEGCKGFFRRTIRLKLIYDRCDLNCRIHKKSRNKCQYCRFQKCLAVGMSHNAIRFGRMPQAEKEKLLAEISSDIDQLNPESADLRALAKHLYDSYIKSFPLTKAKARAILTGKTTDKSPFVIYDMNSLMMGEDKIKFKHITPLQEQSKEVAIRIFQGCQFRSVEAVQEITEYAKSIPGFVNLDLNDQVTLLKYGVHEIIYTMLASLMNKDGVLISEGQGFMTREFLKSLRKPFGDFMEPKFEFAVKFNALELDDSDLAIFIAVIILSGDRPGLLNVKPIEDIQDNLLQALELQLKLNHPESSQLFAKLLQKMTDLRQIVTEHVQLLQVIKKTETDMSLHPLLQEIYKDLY
Procedure, shortened: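 Stably transfected HEK293H cells (GeneBLAzer PPARg UAS-bla) were incubated with test substances for 17 h at 37C after a 5 h pre-incubation; beta-lactamase activity was then detected by FRET substrate fluorescence.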

[12] = qHTS assay to identify small molecule antagonists of the peroxisome proliferator-activated receptor gamma (PPARg) signaling pathway - cell viability counter screen (AID 743194); further: nearly all actives have a fitted effect of over 55% in size
Procedure, shortened: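 Viability was measured as CellTiter-Glo luminescence in GeneBLAzer PPARg UAS-bla HEK293H cells. These cells had been exposed 17 h at 37 C to compounds together with rosiglitazone at 50 nM final, with the beta-lactamase readout taken in the same wells.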

[13] = qHTS assay for small molecule agonists of the antioxidant response element (ARE) signaling pathway - cell viability counter screen (AID 743203; calls by dose curve; further: nearly all actives have a fitted effect of over 55% in size; further: potency means the concentration at half of the fitted maximal effect)
Procedure, shortened: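 Cells (ARE-bla HepG2, 2,000/well) receive DMSO-dissolved compounds after a 5 hrs rest. Plates incubate 16 hrs at 37C/5% CO2. CellTiter-Glo luminescence is then recorded after 30 min at room temperature.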

[14] = qHTS assay for small molecule activators of the heat shock response signaling pathway (AID 743210; active means well fitted activation curve with a large enough effect in the signal ratio in the repeat runs, with a control signal flat, not every such curve was filed as active; inconclusive means weak or mixed curves; the % refers to the signal ratio;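 further: HeLa cells with beta-lactamase reporter driven by heat shock elements; series mostly up to about 63 µM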)
Procedure, shortened: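 HeLa HSE-bla cells, overnight plating; cpd in DMSO 5 h, 37 C; LiveBLAzer B/G FRET substrate 2.5 h RT; fluorescence intensity read.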

[15] = qHTS assay for small molecule agonists of the antioxidant response element (ARE) signaling pathway (AID 743202; active means well fitted activation curve with a large enough effect in the signal ratio in the repeat runs, not every such curve was filed as active; inconclusive means weak or mixed curves, or effect the other way; inactive means no such curve, though single readings can be large or run the other way; the % refers to the signal ratio; further: potency means the concentration at half of the fitted maximal effect)
Procedure, shortened: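 Quantitative high-throughput format in HepG2 cells bearing an integrated ARE-beta-lactamase reporter. Compound exposure lasted 16 h at 37 C, and fluorescence was read 2 h after adding LiveBLAzer B/G substrate at room temperature.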

[16] = qHTS assay for small molecule activators of the heat shock response signaling pathway - cell viability counter screen (AID 743209); further: nearly all actives have a fitted effect of over 50% in size
Procedure, shortened: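 Quantitative HTS format, Tox21 10K library. HeLa cells carrying an HSE-driven beta-lactamase reporter were treated 5 h at 37 C, then assessed for viability by CellTiter-Glo luminescence.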

[17] = qHTS assay to identify small molecule antagonists of the estrogen receptor alpha (ER-alpha) signaling pathway - cell viability counter screen (AID 743074; calls by dose curve;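 further: HEK293 cells carrying ER-alpha-UAS-bla reporter stimulated with 17beta-estradiol; nearly all actives have a fitted effect of over 45% in size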)
[18] = target: Peroxisome proliferator-activated receptor gamma (Homo sapiens) (UniProt P37231); test: qHTS assay to identify small molecule antagonists of the peroxisome proliferator-activated receptor gamma (PPARg) signaling pathway (AID 743191; calls by dose curve; further: series mostly up to about 63 µM; nearly all actives have a fitted effect of over 30% in size)
Procedure, shortened: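 Beta-lactamase reporter under UAS control in HEK293H PPARg-bla cells; compound treatment 17 h at 37C. Read-out: fluorescence intensity after 1 h room-temperature incubation with LiveBLAzer B/G FRET substrate.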

Row | Compound | Potency [1] | outcome [2] | Potency [3] | Potency [4] | Potency [5] | Potency [6] | Potency [7] | Potency (Aromatase (Homo sapiens)) | Potency [8] | Potency [9] | Potency [10] | Potency [11] | Potency [12] | Potency [13] | Potency [14] | Potency [15] | Potency [16] | Potency [17] | Potency [18]
1 | C1CCC(SSC2CCCCC2)CC1 | inactive | inactive | inactive | inactive | inactive | inactive | inactive | inactive | inactive | inactive | inactive | inactive | inactive | inactive | inactive |  |  |  | 
2 | CCCCN(CCCC)CC(O)c1cc(Cl)cc2c1-c1ccc(Cl)cc1/C2=C/c1ccc(Cl)cc1 (stereo not drawn) | 29.8 µM (active) |  | inactive | inactive | 23.7 µM (active) |  | inactive | inactive | inactive | 26.6 µM (active) | inactive | inactive | inactive |  |  | inactive |  |  | 
3 | Cc1c(C)c([N+](=O)[O-])c(C(C)(C)C)c([N+](=O)[O-])c1C |  |  | inactive | inactive | inactive | inactive | inactive |  | inactive | inactive | inactive | inactive |  |  | inactive | inactive | inactive |  | 
4 | Nc1cc(Cl)c(O)c(Cl)c1 |  | inactive |  | inactive | inactive |  | inactive | inactive | inactive | 61.1 µM (active) |  |  |  | inactive |  |  | inactive | inactive | 
5 | O=S(=O)(O)c1ccc(Nc2nc(Nc3ccc(/C=C/c4ccc(Nc5nc(Nc6ccc(S(=O)(=O)O)cc6)nc(N(CCO)CCO)n5)cc4S(=O)(=O)O)c(S(=O)(=O)O)c3)nc(N(CCO)CCO)n2)cc1 | inactive | inactive |  |  | inactive | inactive |  | inactive |  | inactive |  |  | inactive |  |  |  | inactive |  | 
6 | C#Cc1ccc(-c2ccccc2F)cc1 |  |  |  |  |  |  |  |  |  |  |  |  | inactive |  | inactive | inactive | inactive |  | inactive
7 | C=CCCC(=O)/C=C/C1C(C)=CCCC1(C)C (stereo not drawn) | 61.1 µM (active) | inactive |  |  |  |  | inactive |  |  | inactive | inactive | inactive | inactive | inactive | inactive | inactive |  | inactive | 
8 | C#C[C@]1(OC(C)=O)CC[C@H]2[C@@H]3CCC4=C/C(=N/O)CC[C@@H]4[C@H]3CC[C@@]21CC | 21.1 µM (active) |  |  | 0.952 µM [inconclusive] (active) | 0.106 µM (active) | inactive | inactive | 23.7 µM (active) |  | inactive | inactive |  |  | 29.8 µM (active) |  |  |  | inactive | 
9 | C#C[C@]1(OC(C)=O)CC[C@H]2[C@@H]3CCC4=C[C@@H](OC(C)=O)CC[C@@H]4[C@H]3CC[C@@]21C |  |  |  | 0.0085 µM [inconclusive] (active) | 0.7 nM (active) and 4.7 nM (active) | 33.5 µM (active) | inactive | inactive | inactive | inactive | inactive | inactive | inactive | inactive | inactive | 26.6 µM (active) | inactive | inactive | 
10 | Cl[Si](Cl)(c1ccccc1)c1ccccc1 |  | inactive | inactive | inactive | inactive | inactive | inactive | inactive | inactive | inactive | inactive | inactive |  | inactive |  | inactive | inactive | inactive | 
